Laboratory results as given in PubChem BioAssay (NCI).
Compounds without any hit were thinned out: in the full panel of roughly 79,000, 15% have a hit. Unmarked numbers belong to inactive results. Calls of active or inactive are those of the source. Rule as the data show it: active = growth inhibition above about 70%; inactive = the rest.

Experiments:
[1] = NCI Yeast Anticancer Drug Screen. Data for the rad50 strain (AID 155);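 also: 0% = growth of vehicle-only cultures of the same strain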; conditions: S. cerevisiae rad50 strain growth inhibition, active compounds read high
Outline: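 Yeast carrying a defined DNA repair defect were exposed to test compounds, and growth was compared with vehicle-treated controls to give percent inhibition.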

[2] = NCI Yeast Anticancer Drug Screen. Data for the mec2-1 strain (AID 157); conditions: S. cerevisiae mec2-1 strain, active compounds read high
Outline: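 Growth inhibition is read against vehicle-treated controls after compound exposure of the mec2-1 yeast strain, which is defective in DNA damage repair or cell cycle control.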

[3] = NCI Yeast Anticancer Drug Screen. Data for the sgs1 mgt1 strain (AID 161);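 also: 0% = growth of cultures given vehicle only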; conditions: S. cerevisiae sgs1 mgt1 strain, active compounds read high
Outline: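 This yeast growth screen uses a strain with defined DNA-repair lesions; compound-treated growth is compared with vehicle-treated growth.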

[4] = NCI Yeast Anticancer Drug Screen. Data for the cln2 rad14 strain (AID 165);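 also: 0% = growth equal to vehicle treated cultures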; conditions: S. cerevisiae cln2 rad14 strain, active compounds read high
Outline: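 Growth inhibition, relative to vehicle-treated controls, is the read-out. The test organism is a yeast strain with defined genetic alterations, cln2 rad14.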

[5] = NCI Yeast Anticancer Drug Screen. Data for the bub3 strain (AID 167); conditions: S. cerevisiae bub3 mutant strain, active compounds read high
Outline: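 Compounds were applied to a genetically altered yeast strain carrying a cell-cycle control defect. Growth inhibition was scored against vehicle-treated controls.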

[6] = NCI Yeast Anticancer Drug Screen. Data for the mlh1 rad18 strain (AID 175); conditions: S. cerevisiae mlh1 rad18 strain growth inhibition, active compounds read high
Outline: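 Cells of a genetically altered yeast strain, deficient in DNA damage repair, were treated with compound. Their growth was then compared with that of vehicle-treated cultures to give inhibition.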

[7] = at 5.0 µM (retest, dose inferred, filed as 0.5)
[8] = at 50.0 µM (retest, dose inferred, filed as 5.0)

SMILES | growth inhibition [1, 7] [%] | growth inhibition [1, 8] | growth inhibition ([1]; at 50.0 µM) | growth inhibition [2, 7] [%] | growth inhibition [2, 8] | growth inhibition ([2]; at 50.0 µM) | growth inhibition [3, 7] [%] | growth inhibition [3, 8] | growth inhibition ([3]; at 50.0 µM) | growth inhibition [4, 7] [%] | growth inhibition [4, 8] | growth inhibition ([4]; at 50.0 µM) | growth inhibition [5, 7] [%] | growth inhibition [5, 8] | growth inhibition ([5]; at 50.0 µM) | growth inhibition [6, 7] [%] | growth inhibition [6, 8] | growth inhibition ([6]; at 50.0 µM)
Cc1cccc(/C=N/NC(=S)Nc2ccccc2)n1 | -19 | 99% (active) | 89.2% (active) | -49 | 99% (active) | 92.8% (active) | -42 | 99% (active) | 91.2% (active) | -37 | 99% (active) | 91.8% (active) | -42 | 100% (active) | 92% (active) | -30 | 100% (active) | 89.3% (active)
Oc1cccc(NCSc2ccc(Cl)cc2)c1 | -4 | 95% (active) | 93.3% (active) | -3 | 95% (active) | 95.2% (active) | -9 | 95% (active) | 96.2% (active) | -5 | 91% (active) | 92.5% (active) | -3 | 93% (active) | 94.1% (active) | -1 | 91% (active) | 94% (active)
[N-]=[N+]=Nc1c([N+](=O)[O-])c(=O)n(-c2ccccc2)c2ccccc12 | -8 | 34% | 65.1% | -3 | 54% | 67.3% | 0 | 32% | 70% (active) | 27 | 21% | 46.9% | -21 | 62% | 61% | 4 | 57% | 68.2%
O=C(Nc1ccc(Br)cc1)c1cc(Br)c(O)c(Br)c1O | 21 | 99% (active) | 58.1% | 9 | 99% (active) | 98.8% (active) | 29 | 99% (active) | 59.9% | -5 | 99% (active) | 92.2% (active) | 11 | 99% (active) | 98.4% (active) | 24 | 99% (active) | 98% (active)
[O-][n+]1c2ccccc2nc2cc(Cl)ccc21 | -114 | 11% | 92.2% (active) | -35 | -32% | 21.6% | -53 | 6% | 68.5% | -64 | -46% | 25.6% | -47 | -1% | 48.1% | -105 | -17% | 84.8% (active)
CCCCCCCCCCCCCCCCCC[N+]1(C)CCC[N+](C)(CCCCCCCCCCCCCCCCCC)CC1 (configuration not stated) | 2 | 26% | 41.8% | -3 | 17% | 83.4% (active) | 2 | 53% | 47% | 0 | 3% | 7.9% | 0 | 77% (active) | 50.6% | 2 | 24% | 84% (active)
O=C(c1ccccc1)c1c(CO[N+](=O)[O-])n([O-])c2ccccc2[n+]1=O | 20 | 97% (active) | 98.5% (active) | 14 | 99% (active) | 99% (active) | 10 | 98% (active) | 98.3% (active) | 10 | 96% (active) | 99.2% (active) | -5 | 98% (active) | 97.7% (active) | 48 | 99% (active) | 98.8% (active)
O=C1CN(/N=C\c2ccc([N+](=O)[O-])o2)C(=O)N1 | 11 | 48% | 56.5% | 4 | 29% | 15.2% | 2 | 39% | 41% | -5 | 18% | -8.35% | 3 | 26% | 27.5% | 19 | 65% | 69.8%
CC1=NC(=Cc2cccc(Cl)c2)C(=O)N1n1c(-c2ccccc2)nc2ccccc2c1=O | 18 | 73% (active) | 68.5% | 21 | 77% (active) | 69.9% | 11 | 71% (active) | 79.4% (active) | 16 | 84% (active) | 78% (active) | -9 | 86% (active) | 74.7% (active) | 11 | 81% (active) | 81.7% (active)
